# Reference: the supplement of paper PMC3334620
# The full ranking holds about 33,000 sequences; the median of “E-score (-0.5 to 0.5)” is about -0.036, and the highest 2% start at about 0.37. This excerpt belongs to a sample that is enriched for the highest values.
# Molecular target: T1, Yer064c (UniProt P40041)
# T1 sequence: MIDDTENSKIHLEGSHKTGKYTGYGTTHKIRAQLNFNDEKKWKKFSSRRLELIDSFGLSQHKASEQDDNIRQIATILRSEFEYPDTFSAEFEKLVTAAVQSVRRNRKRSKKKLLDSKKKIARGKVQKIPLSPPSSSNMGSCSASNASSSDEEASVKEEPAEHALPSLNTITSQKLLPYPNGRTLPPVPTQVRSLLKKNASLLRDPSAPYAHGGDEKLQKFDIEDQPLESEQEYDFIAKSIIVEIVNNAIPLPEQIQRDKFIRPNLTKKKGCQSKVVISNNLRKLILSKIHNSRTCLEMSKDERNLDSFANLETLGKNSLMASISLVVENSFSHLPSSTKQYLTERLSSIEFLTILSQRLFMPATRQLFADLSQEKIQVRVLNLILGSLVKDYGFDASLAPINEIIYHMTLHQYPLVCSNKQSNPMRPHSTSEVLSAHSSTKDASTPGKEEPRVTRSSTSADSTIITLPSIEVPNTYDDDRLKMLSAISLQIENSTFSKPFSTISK
# Assay: PBM E-score (8-mer binding enrichment) (E-score (-0.5 to 0.5)); higher = stronger / more preferred TF binding
# Conditions: protein concentration: 200 nM; construct: GST-full length
# Outline: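 The E-score, a modified Wilcoxon-Mann-Whitney statistic, was computed by the Universal PBM Analysis Suite for every ungapped eight-base word pooled with its reverse complement. Scans behind it were normalised with masliner after bound GST-tagged yeast transcription factors were detected with fluorescent anti-GST. The proteins, at about 100-200 nM, had been applied to universal all-10-mer Agilent arrays made double-stranded by primer extension.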
row,Sequence,PBM E-score
1,AGATAGGA,-0.126
2,CGTCTTAG,-0.188
3,AGTCGTAC,0.399
4,ACGATTGA,0.216
5,ATGTATTA,0.0655
6,CAAGAGTA,0.106
7,CGGGAATC,0.0615
8,AATCCGGG,-0.239
9,TAGCCACA,0.14
10,ATTACTAG,0.0126
11,AGGTCTTA,0.0474
12,TGACGACA,0.102
13,ACTCATCG,0.409
14,GTCTGTCA,-0.107
15,AACTAATC,0.15
16,TCAAAAAA,0.16
17,CGACTACC,0.383
18,GATTTGGA,0.0961
19,CGTAGTCA,0.483
20,GGTGAGCA,-0.00163
21,GGAAGTCC,0.0559
22,AGCTTTCA,-0.0821
23,GGTATCAA,0.0678
24,ACACATCG,0.158
25,AAGTCATT,0.454
26,CACTAATC,0.191

row,Sequence,PBM E-score
1,GATTAACA,0.367
2,GGTAGGGA,-0.0117
3,CAAAGCCG,-0.176
4,CCAGATCA,0.058
5,CACCGTTA,0.0864
6,GAGACAGC,0.136
7,ACTGACTA,0.447
8,CCAGAGGC,-0.335
9,CTCGAGAC,0.163
10,CGACTGCA,0.253
11,CTCCGTGC,-0.156
12,TACGACTA,0.415
13,CAACACAG,0.0802
14,AGACTAGA,0.276
15,ATTCAATC,0.308
16,GGAGTCCC,0.189
17,CCATAGTC,0.396
18,CAATCAGG,0.218
19,CAAATTTG,0.13
20,GCTAGTCC,0.0288
21,ACAAGACG,-0.027
22,GGGCGCAC,-0.321
23,GGCCGGGA,-0.134
24,GACTTTAC,0.234
25,GATGAATC,0.387
26,CATCATCC,0.0788

row,Sequence,PBM E-score
1,AGAGAGTA,0.121
2,GCAGTCAC,0.435
3,CCCACGTC,-0.157
4,CAAAACTC,-0.0536
5,ACGACTTC,0.324
6,AGTCGTGG,0.373
7,ATACCCGA,-0.0409
8,AGGATGAT,0.281
9,GTGACTGA,0.447
10,TAGTTGAA,0.127
11,CCCTCTTA,-0.103
12,ATAAGTCG,0.223
13,ATCATCGA,0.31
14,AAGGACTC,0.39
15,GAACAGCA,-0.175
16,AGACTATG,0.319
17,AGGTAGTG,-0.0767
18,GATTCAGA,0.389
19,CGATTTAA,0.188
20,TAGAGTGA,0.171
21,GGAACCAA,-0.106
22,ATCATGAA,0.266
23,CCTGATTC,0.399
24,CACCGTAC,-0.0293
